SRC2 inh = human SRC2 (NCOA2) inhibition. Q15596. hit rate 0.17% among 370,000. inhibition, % at 9 µM. HEK293 GAL4-SRC2 luciferase reporter, luminescence;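 active means inhibition above the mean inhibition of all tested compounds plus 3 SD, set per campaign, cut at about 52% in these data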;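 further: 0% = DMSO treated cells and 100% = cells given Gossypol at 36 µM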
SRC3 inh = inhibitors of human steroid receptor coactivator 3 (SRC3); Q9Y6Q9; hit rate 0.17% among 360,000; AID 588352; inhibition, % at 3.6 µM; HEK293 GAL4-SRC3 luciferase reporter, luminescence;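 active means inhibition above a per-campaign cutoff, the mean of all compounds plus 3 SD, cut at about 60% in these data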;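 further: 0% = DMSO-treated cells and 100% = gossypol-treated cells at 36 µM; higher means less SRC3-driven luciferase light from the GAL4 reporter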
GalR3 antag = human GalR3 antagonism | inhibition, % at 3 µM | AID 651719 | O60755 | hit rate 0.44% among 360,000 | HEK293 GalR3-CNG cAMP membrane potential fluorescence; galR3 body fused to GalR1 C-terminus;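 active means inhibition above the screen-wide average plus 3 SD, cut at about 13% in these data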;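 further: forskolin and galanin both at EC90 stimulate the cells; cAMP rise reported by CNG channel membrane potential dye signal; 0% = forskolin plus galanin with DMSO and 100% = forskolin alone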
Target sequence (O60755 1-299 limits assumed): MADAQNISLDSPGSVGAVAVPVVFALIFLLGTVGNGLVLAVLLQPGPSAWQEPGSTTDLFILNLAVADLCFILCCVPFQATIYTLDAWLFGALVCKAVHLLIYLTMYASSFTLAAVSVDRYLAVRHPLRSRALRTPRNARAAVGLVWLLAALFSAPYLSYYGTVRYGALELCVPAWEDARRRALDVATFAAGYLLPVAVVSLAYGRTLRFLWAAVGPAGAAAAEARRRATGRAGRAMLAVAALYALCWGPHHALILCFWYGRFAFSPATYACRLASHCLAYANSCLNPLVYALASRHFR
COUP-TFII inh = inhibitors of human COUP-TFII (NR2F2); HEK293T NGFI-A luciferase reporter, luminescence; inhibition, % at 8.6 µM; P24468; hit rate 0.7% among 370,000;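 active means inhibition above a per-plate cutoff, mean inhibition of test wells between control levels plus 3 SD, cut at about 38% in these data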;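 further: cells cotransfected with COUP-TFII expression vector driving the NGFI-A reporter; 0% = median of COUP-TF2 test wells and 100% = reporter-only cells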
NR5A2 inv ag = suppresses constitutive activity of human LRH-1; HEK293T StAR-luciferase reporter, LRH-1 transfected, 24 h; inhibition, % at 3.6 µM; hit rate 0.13% among 360,000; AID 602396;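 active means inhibition above the mean inhibition of all tested compounds plus 3 SD, cut at about 73% in these data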;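 further: 0% = DMSO wells and 100% = reporter-only cells lacking LRH-1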
SRC1 inh = human NCOA1 inhibition. Q15788. HEK293 GAL4-SRC1 luciferase reporter, luminescence. inhibition, % at 3.6 µM. hit rate 0.12% among 360,000. AID 588354;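 active means inhibition above the campaign mean plus 3 SD, with each screening campaign given its own cutoff, cut at about 60% in these data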;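 further: 0% = DMSO treated cells and 100% = gossypol at 36 µM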
GalR3 conf = GalR3 (human) antagonism, confirmation | shares compounds with GalR3 antag | HEK293 GalR3 CNG cAMP biosensor, membrane potential fluorescence; galR3 fused to GalR1 carboxy tail; challenged with forskolin and galanin at EC90 | inhibition, % at 3 µM | hit rate 59% among 1,600 | AID 652245;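 active means inhibition above the primary screen's cutoff, the mean inhibition of all screened compounds plus 3 SD, cut at about 13% in these data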;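 further: 0% = forskolin plus galanin and 100% = forskolin alone with DMSO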
HEK-CNG parental = counter-screen for GalR3 antagonists: nonspecific agonists in parental HEK-CNG cells. AID 652268. HEK293-CNG parental cells, cAMP membrane potential fluorescence; normalised: DMSO wells 0%, forskolin wells 100%. hit rate 10% among 1,600. shares compounds with GalR3 antag. activation, % at 3 µM; in the data active means activation above about 1.3%
An asterisk follows results filed as active; x = not tested or not shown. Most compounds without a hit are left out; they make up all but 1.1% or so of the library.

SMILES	SRC2 inh	SRC3 inh	GalR3 antag	COUP-TFII inh	NR5A2 inv ag	SRC1 inh	GalR3 conf	HEK-CNG parental
CC(C)(C)c1ccc(C(=O)NCc2ccc(Cl)cc2)cc1	-36	-20	1	2	1	-19	x	x
O=C(Nc1nc(-c2ccc(Cl)cc2Cl)cs1)c1ccc(OCC2CCCO2)cc1 (stereo unspecified)	-3	24	92*	14	-9	23	109*	-1
Cc1ccc(S(=O)(=O)N2CCCC2C(c2ccccc2O)c2cn(C)c3ccccc23)cc1 (stereo unspecified)	-4	x	x	6	x	x	x	x
COc1ccc(NC(=O)c2cc(S(=O)(=O)N3CCCCC3)ccc2OC)cc1	-2	8	-8	-7	2	5	x	x
CCN(CC)C(=O)CC[C@@H]1CC[C@]2(CCCN(C(=O)c3cccnc3)C2)O1	-22	x	x	7	x	x	x	x
O=C(OCN1C(=O)c2ccccc2C1=O)c1cc(S(=O)(=O)N2CCOCC2)ccc1F	-4	17	13*	0	26	-9	24*	0
Cn1c(=O)n(C)c2cc(CNC(=O)[C@H]3O[C@@H](n4cnc5c(N)ncnc54)[C@H](O)[C@@H]3O)ccc21	1	-13	8	-7	12	-3	x	x
Cc1ccc(-c2nnc(SCC(=O)Nc3ccc4c(c3)OCCO4)n2-c2ccc(Cl)cc2)cc1	6	x	x	4	x	x	x	x
Clc1cccc(N2CCN(CCNc3nc4ccccc4n4cnnc34)CC2)c1	x	2	x	x	2	4	x	x
Cc1ccc(C(=O)NCCCn2ccnc2)cn1	7	7	x	-29	-13	0	6	0
O=C(O)c1ccc(NC(=S)NC(=O)c2ccc(-c3ccc(Br)cc3)o2)cc1	5	-26	13*	-5	10	-3	-19	1.7*
OC1(c2ccc(OC(F)F)cc2)CSC(=Nc2cccnc2)N1C1CC1 (stereo unspecified)	25	-7	98*	57*	43	8	-5	0
Cc1nc2cc(NC(=O)N3CCC(c4ccccc4)C3)ccc2n1C (stereo unspecified)	-45	-27	31*	-14	-51	-50	0	0
CNC[C@H]1Oc2ccc(NC(=O)Nc3ccc4c(c3)OCO4)cc2C(=O)N([C@H](C)CO)C[C@@H]1C	15	-5	15*	-9	-10	4	8	0
CC1(C)CC(N2CCOCC2)=CC(=S)N1	x	3	x	x	-5	-12	x	x
CN1CC=C(c2ccccc2)N(c2ccc(Cl)cc2)C1=O	-31	x	x	-22	x	x	x	x
CCn1c(COc2ccccc2)nnc1SCC(=O)Nc1ccc(Oc2ccccc2)cc1	9	x	x	15	x	x	x	x
CCc1cc(-c2cnnn2Cc2ccc3ccccc3c2)ccc1-c1cn(CC(C)C)nn1	20	-32	-6	-18	-6	-7	x	x
N#Cc1cccnc1N1CCN(C(=O)c2cccc3c2C(=O)c2ccc(Cl)cc2S3(=O)=O)CC1	-19	-1	23*	-12	4	-11	30*	0
O=C(NCCO)c1cc2ccccc2cc1O	1	11	-8	-15	6	-5	x	x
Cc1ccc2nc(NCC(=O)O)nc(-c3ccccc3)c2c1	5	-3	-4	4	10	12	x	x
COc1cc2c(cc1OC)-c1cc(NC3CCCCCCC3)nc(=O)n1CC2	-26	-20	47*	-33	4	-54	57*	1.4*
Cc1ccc(S(=O)(=O)n2c3ccc(Cl)cc3c3nc(C)sc32)cc1	10	-3	x	-4	3	8	2	0
COc1ccc(-c2cc(C(=O)NN=Cc3ccc(C)s3)[nH]n2)cc1	-6	x	x	-39	x	x	x	x
CCCCc1c(C)nc(Nc2ccc(OC)cc2)[nH]c1=O	6	-7	28*	16	0	-88	-2	0
SMILES	SRC2 inh	SRC3 inh	GalR3 antag	COUP-TFII inh	NR5A2 inv ag	SRC1 inh	GalR3 conf	HEK-CNG parental
O=C(CCN1C(=O)/C(=C/c2ccccc2Cl)SC1=S)NNC(=O)c1cccnc1	14	22	0	13	-4	4	x	x
O=c1c(Cl)c(NCCCO)cnn1-c1nc2ccccc2[nH]1	-126	-119	15*	-37	-99	-109	4	0
COC(C(=O)C(O)C(C)O)C1Cc2cc3cc(OC4CC(OC5CC(O)C(O)C(C)O5)C(O)C(C)O4)c(C)c(O)c3c(O)c2C(=O)C1OC1CC(OC2CC(OC3CC(O)C(OC)C(C)O3)C(O)C(C)O2)C(O)C(C)O1 (stereo unspecified)	32	86*	-5	-11	98*	75*	x	x
O=C(N/N=C/c1cc(Br)ccc1O)C(=O)Nc1ccccc1OC(F)(F)C(F)F	4	60	15*	13	-17	22	57*	-2
CC(C)[C@H]1COc2c3ccccc3nn21	-19	x	x	-20	x	x	x	x
COc1cc(C(=O)O[C@H]2C/C(C)=C/CC[C@]3(C)O[C@@H]3C(O)C2C(C)C)cc(OC)c1OC (stereo partly specified)	-1	1	-3	3	13	-11	x	x
C[C@@H]1COc2cc(Br)ccc2S(=O)(=O)N1Cc1cn(CCC2OCCO2)nn1	-15	x	x	1	x	x	x	x
CCOc1ccc(CCNC(=O)c2ccc(Oc3ccccc3)cc2)cc1OCC	x	x	x	24	x	x	x	x
O=C(NCCc1ccc(Cl)cc1)c1ccc2nc(N3CCOCC3)sc2c1	-21	-5	16*	10	-1	-13	19*	0
COc1ccc(C(=O)c2coc(-c3ccccc3C(=O)O)c2C(=O)O)cc1	3	13	14*	-15	-11	-48	-3	0
c1ccc(CNC2CCC23CCC(c2ccccc2)CC3)cc1 (stereo unspecified)	-33	x	x	-13	x	x	x	x
Cn1c(=O)c2c(nc(NCC3CCCO3)n2Cc2ccccc2)n(C)c1=O (stereo unspecified)	-14	6	x	6	9	-6	5	0
Cc1ccc(C2C(C(=O)c3cccs3)=C(O)C(=O)N2c2nnc(C)s2)cc1 (stereo unspecified)	-17	-50	13*	-24	-52	-23	18*	0
Cc1cc(NC(=O)CSc2nnc(-c3ccco3)o2)no1	-4	9	x	-23	-10	3	-5	0
CCN(CC)S(=O)(=O)c1ccc(O)c(NC(=O)c2ccc(N3CCOCC3)c([N+](=O)[O-])c2)c1	-19	-9	23*	3	-4	16	11	0

Screening results from PubChem.
